Screens (PubChem BioAssay)
eLon inh: inhibitors of E. coli Lon protease, primary screen, biochemical, fluorescence polarization; 360,000 tested, 0.42% active; inhibition, % at 7.94 µM; AID 602123, 2011; purified E. coli Lon protease; P0A9M0; in the data active = inhibition above about 13%, passing the limit was not always enough;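 note: 0% = enzyme with probe and DMSO and 100% = no enzyme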
Keap1 Nrf2 FP: Keap1-Nrf2 protein-protein interaction inhibitors, primary screen, biochemical, fluorescence polarization, single point. Keap1 Kelch-Nrf2 peptide fluorescence polarization, 1536-well. inhibition, % at 9.4 µM. 340,000 tested, 0.15% active; in the data active = inhibition above about 12%;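 note: human Keap1 Kelch domain with fluorescein labeled Nrf2 9mer peptide probe; 0% = neutral control wells and 100% = peptide positive control; higher means more block of Keap1 binding to Nrf2 peptide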
GLD-1 RNA inh: GLD-1/TGE RNA complex disruptors, primary screen, biochemical, fluorescence polarization; purified GLD-1 + fluorescein TGE RNA; AID 2280, 2010; inhibition, % at 5.96 µM; 320,000 tested, 0.44% active; Female germline-specific tumor suppressor gld-1 (Caenorhabditis elegans), Q17339;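 active = percent inhibition above a per-plate cutoff, the plate mean of test compounds plus 3 SD, cut at about 30% in these data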;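 note: 0% = DMSO wells with GLD-1 and probe and 100% = wells lacking GLD-1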
Target sequence (Q17339 whole entry, looked up): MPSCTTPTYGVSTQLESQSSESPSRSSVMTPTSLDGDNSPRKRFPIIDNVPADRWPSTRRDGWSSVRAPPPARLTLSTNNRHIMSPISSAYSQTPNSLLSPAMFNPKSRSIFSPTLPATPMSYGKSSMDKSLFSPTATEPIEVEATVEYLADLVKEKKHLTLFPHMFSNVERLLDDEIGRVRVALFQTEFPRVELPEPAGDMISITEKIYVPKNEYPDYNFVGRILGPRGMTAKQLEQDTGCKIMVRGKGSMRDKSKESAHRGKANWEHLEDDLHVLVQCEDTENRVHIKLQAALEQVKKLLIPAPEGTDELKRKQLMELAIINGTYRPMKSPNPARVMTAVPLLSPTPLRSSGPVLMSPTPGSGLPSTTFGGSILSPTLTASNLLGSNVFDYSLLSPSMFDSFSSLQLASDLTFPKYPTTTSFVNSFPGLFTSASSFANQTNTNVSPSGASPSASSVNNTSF
EBV gp42 inh: Epstein-Barr virus gp42 inhibitors, primary screen, biochemical, uHTS, fluorescence polarization; inhibition, % (tested at 21.74 µM); Glycoprotein 42 (Epstein-Barr virus (strain AG876)), Q1HVG2; AID 1085, 2008; Fluorescence polarization binding assay, mP read-out; 220,000 tested, 0.42% active; in the data active = inhibition above about 50%
LANA DNA inh: inhibitors of KSHV C-LANA binding to DNA, primary screen, biochemical, fluorescence polarization, FAM-LBS DNA, MBP-C-LANA, single point; Kaposi's sarcoma herpesvirus LANA C-terminal domain (residues 932-1162) DNA binding; inhibition, % at 9 µM; 340,000 tested, 0.078% active;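 active = highest replicate inhibition at or above 60% at 9 µM, even if other replicates fall short; inactive = all replicates below 60% inhibition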;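 note: 0% = neutral control wells and 100% = 4 µM acridine orange control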
LANA-H2B inh: blockers of LANA interaction with H2A/H2B – biochemical, FP readout, HTS, primary screen. Protein LANA1 (Human herpesvirus 8 type P (isolate GK18)), Q9QR71. cell-free LANA-H2A/H2B peptide, fluorescence polarization. inhibition, % (no concentration beside the values). 320,000 tested, 0.6% active. AID 2629, 2010; in the data active = inhibition mostly above about 10%, no sharp cut-off; inactive = mostly below about 6.7%
eLon confirm: E. coli Lon protease inhibitor retest, confirmation, biochemical, fluorescence polarization | shares compounds with eLon inh | purified E. coli Lon | inhibition, % at 7.94 µM | 1,400 tested, 31% active; in the data active = inhibition above about 16%;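 note: 0% = enzyme with probe and DMSO and 100% = no enzyme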
* = called active by the depositor; i = inactive; · = no result given; + = active, no number. Only some compounds are listed: those with a hit (about 1.5% of all), similar ones and a draw of the others.

SMILES	eLon inh	Keap1 Nrf2 FP	GLD-1 RNA inh	EBV gp42 inh	LANA DNA inh	LANA-H2B inh	eLon confirm
Cn1c(Cc2ccccc2)nc(=O)c2ccccc21	-3	·	·	·	·	·	·
O=C1c2ccccc2C(=O)N1Cc1nc2ccccc2o1	-1	0	-12	-14	-1	5	·
CCCn1c(C(C)Nc2nc(C)cs2)nc2cc(Cl)c(Cl)cc21 (stereo unspecified)	116*	-1	6	·	1	0	-2
CCOc1ccccc1Oc1c(C)oc2c(CN3CCN(CCO)CC3)c(O)ccc2c1=O	0	-1	1	·	-2	1	·
COc1cccc(/C=C/C(=O)c2ccc3c(c2)OCCO3)c1OC	20*	2	0	·	0	0	9
CN(C)S(=O)(=O)c1cccc(NC(=O)Cc2ccc(Cl)cc2)c1	-10	5	6	-8	1	-1	·
CCCCNC(=O)C1(C)CCN1C(=O)c1ccc(OC)c(F)c1 (stereo unspecified)	16*	·	·	·	·	·	-7
CC[C@]12c3[nH]c4cc(-c5ccco5)ccc4c3CCN1C(=O)[C@@H](CC(=O)NC(C)(C)C)C[C@@H]2C(=O)N1CCN(C(=O)c2ccco2)CC1	0	-5	·	·	-1	·	·
CC1CN(Cc2csc(-c3ccc(Cl)cc3)n2)CC(C)O1 (stereo unspecified)	15*	-8	9	-4	0	-2	-7
COc1ccc(OC)c(NC(=O)CSc2nncc3ccc(OC)c(OC)c23)c1	50*	0	10	-1	3	-1	1
Cc1ccc(NC(=O)COC(=O)c2ccc(Br)o2)cc1S(=O)(=O)N1CCCCC1	23*	0	3	·	1	1	20*
CC1CCCN(C(=O)C(=O)c2cn(CC(=O)N3CCCCCC3)c3ccccc23)C1 (stereo unspecified)	21*	2	4	·	2	3	10
COc1ccc(-n2nc(C(C)=O)c(=O)[nH]c2=O)cc1	-4	2	6	5	0	-2	·
COc1ccc(OC)c(N(CC(=O)N2CCCC2)S(C)(=O)=O)c1	-17	3	1	·	2	-4	·
COc1ccc(-c2c(C)c3ccc(O)cc3oc2=O)cc1OC	-5	0	-9	·	0	-3	·
CCOc1ccc(CNC(=O)CN2C(=O)CSc3ccc(S(=O)(=O)N4CCOCC4)cc32)cc1OC	64*	4	1	·	1	1	0
C#CCN(C[C@@H]1[C@@H](OC(=O)NCc2ccccc2F)[C@@H](OC(=O)NCc2ccccc2F)CN(C(=O)OC(C)C)N1C(=O)OC(C)C)S(=O)(=O)c1ccc(C)cc1	2	·	·	·	·	·	·
O=C(Oc1ccc2c(c1)O/C(=C\c1ccncc1)C2=O)c1cccs1	54*	-5	84*	12	4	3	24*
COc1ccc(Cl)cc1S(=O)(=O)n1ccnc1C(C)C	17*	-3	0	-1	0	2	2
COC(=O)Cc1c(C)c2ccc(OC(=O)c3ccccc3)cc2oc1=O	33*	-1	2	9	1	-4	28*
C=C(C(=O)Oc1ccccc1C(C)(C)C)c1ccccc1	·	·	-3	·	·	0	·
CC1CCN(C(=O)C2CCN(c3ncnc4c3nc3n4CCCCC3)CC2)CC1	20*	2	3	·	-1	1	-1
C1=C[C@@H]2CCN(Cc3ccccc3)Cc3cccc(c32)C1	34*	-5	8	·	0	-2	8
CCN(CC(=O)Nc1ccc(OC)cc1)C(=O)c1cccc(S(=O)(=O)N2CCN(c3ccccc3)CC2)c1	5	·	·	·	·	·	·
COc1ccccc1-c1ncn(Cc2cccc(-c3ccccc3)c2)c1CC(C)C	1	·	·	·	·	·	·
SMILES	eLon inh	Keap1 Nrf2 FP	GLD-1 RNA inh	EBV gp42 inh	LANA DNA inh	LANA-H2B inh	eLon confirm
O=C(COC(=O)C(O)C(O)C(=O)OCC(=O)c1ccc(C(F)(F)F)cc1)c1ccc(C(F)(F)F)cc1 (stereo unspecified)	6	4	-3	-20	2	-2	·
CC(=O)Nc1ccc2nc3c(=O)n(C)c(=O)n(C)c3nc2c1	68*	5	65*	102*	15	1	64*
CCOc1ccccc1C(=O)NCCC(=O)O	17*	-3	2	-6	-2	-5	-3
COc1ccccc1CNC(=O)Nc1nnc([C@H]2C[C@H](O)[C@@H](CO)O2)s1	-8	·	·	·	·	·	·
CC(=O)Nc1ccc(Sc2ccccc2C(=O)O)cn1	-6	-2	8	·	-1	1	·
CCOC(=O)C1CCN(C(=O)Cn2cnc3sc(C)c(S(=O)(=O)N4CCC(C)CC4)c3c2=O)CC1	-3	-6	-4	·	-1	-7	·
C[C@@H]1C[C@H]2[C@@H]3CCC4=CC(=O)C=C[C@]4(C)[C@@]3(F)[C@@H](O)C[C@]2(C)[C@@]1(O)C(=O)CO	-1	1	2	·	2	1	·
OCCNc1c2ccccc2nc2c(F)c(F)c(F)c(F)c12	1	-8	16	29	2	i	·
COc1cccc(F)c1C(=O)NC(=O)Nc1ccc2nc(C)oc2c1	110*	3	91*	27	22	6	-9
CCC(C)(C)n1nnnc1C(C(C)C)N(Cc1ccco1)Cc1cc2cc3c(cc2[nH]c1=O)OCO3 (stereo unspecified)	36*	-10	28	-19	0	5	52*
NNC(=O)c1ccc(COc2cccc3cccnc23)cc1	13	-5	1	-19	1	1	·
COc1cc(/C=C2\CCCc3c2nc2ccccc2c3C(=O)O)cc(OC)c1O	3	-1	7	-6	-1	3	·
O=C(NC(=S)Nc1ccc([N+](=O)[O-])cc1O)C1CCCCC1	16*	-5	-6	·	1	-4	0
COc1cccc(NC(=O)CN2C(=O)COc3ccc(S(=O)(=O)N4CCOCC4)cc32)c1	-1	-2	7	·	0	3	·
CCCCN1C(=O)c2cccc3cc(O)cc(c23)C1=O	33*	-2	21	·	1	1	6
CC1C2(C)OC(=N)C(C#N)(C(C)O2)C1(C#N)C#N (stereo unspecified)	22*	8	25	11	30	4	35*
Cc1cnc(CNc2nc3cc(-c4ccccc4C)sc3c(=O)n2C)cn1	3	·	·	·	·	·	·
Cc1ccc(-c2ccccc2NC(=O)CS(=O)CC(=O)Nc2ccc(C)c(Cl)c2)o1 (stereo unspecified)	114*	3	140*	·	2	-2	16*
COc1ccc(CCN2C(=O)COc3ccccc3C2C(=O)Nc2c(C)cccc2C)cc1OC (stereo unspecified)	-3	·	·	·	·	·	·
CCOC(=O)C1=C(CSc2nc3c(cc2C#N)CN(C)CC3)OC(N)=C(C#N)C1c1ccccc1 (stereo unspecified)	2	2	27	20	7	2	·
